Data as given in the supplement of paper PMC8728848.
This is one part of a sample in which the strongest signals are shown more often than they occur.

Key:
Experiment in all cases: glycan array binding signal (z-score within array); higher = stronger binding
Settings in all cases: glycan notation: IUPAC condensed, linker removed
[1] = target: Fuc(a1-2)Gal(b1-4)GlcNAc(b1-2)Man(a1-3)[Fuc(a1-2)Gal(b1-4)GlcNAc(b1-2)Man(a1-6)]Man(b1-4)GlcNAc(b1-4)GlcNAc
How it was run: (§1)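 Glycan array data came from 3228 arrays in the Consortium for Functional Glycomics database, and only arrays with an available protein sequence were kept. Glycan names were put into IUPAC-condensed notation, and columns mapping to the same glycan were averaged. The binding signal is a within-array Z-score, averaged across arrays of one protein sequence run at different concentrations or buffers and across linkers. A negative Z-score can be read as non-binding.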

[2] = target: Fuc(a1-2)Gal6S(b1-4)Glc6S
How it was run: as §1

[3] = target: Fuc(a1-2)[Gal(a1-4)]Gal(b1-4)GlcNAc
How it was run: as §1

[4] = target: Fuc(a1-3)[Gal3S(b1-4)]Glc6S
How it was run: as §1

[5] = target: Fuc(a1-3)[Gal3S(b1-4)]GlcNAc6S
How it was run: as §1

[6] = target: Fuc(a1-3)[GalNAc(b1-4)]GlcNAc
How it was run: as §1

[7] = target: Fuc(a1-4)GlcNAc
How it was run: as §1

[8] = target: Gal(a1-3)Gal(b1-4)[Fuc(a1-3)]GlcNAc
How it was run: as §1

[9] = target: Gal(b1-3)Gal
How it was run: as §1

[10] = target: Gal(b1-3)GalNAc(b1-4)Gal(b1-4)Glc
How it was run: as §1

[11] = target: Gal(b1-3)GlcNAc(b1-2)Man(a1-3)[Gal(b1-3)GlcNAc(b1-2)Man(a1-6)]Man(b1-4)GlcNAc(b1-4)[Fuc(a1-6)]GlcNAc
How it was run: as §1

[12] = target: Gal(b1-3)GlcNAc(b1-3)Gal(b1-4)Glc
How it was run: as §1

[13] = target: Gal(b1-3)[Fuc(a1-4)]GlcNAc(b1-3)Gal(b1-4)GlcNAc
How it was run: as §1

[14] = target: Gal(b1-4)GalNAc(a1-3)[Fuc(a1-2)]Gal(b1-4)GlcNAc
How it was run: as §1

[15] = target: Gal(b1-4)GlcNAc(b1-6)Gal(b1-4)GlcNAc
How it was run: as §1

[16] = target: Gal3S(b1-3)GlcNAc
How it was run: as §1

[17] = target: Gal3S(b1-4)Glc6S
How it was run: as §1

[18] = target: Gal3S(b1-4)[Fuc(a1-3)]Glc
How it was run: as §1

[19] = target: Gal3S4S(b1-4)GlcNAc
How it was run: as §1

[20] = target: Gal3S6S(b1-4)GlcNAc6S
How it was run: as §1

[21] = target: Glc(a1-4)Glc
How it was run: as §1

[22] = target: Glc(a1-6)Glc(a1-6)Glc
How it was run: as §1

[23] = target: GlcA(b1-3)Gal
How it was run: as §1

[24] = target: GlcNAc(b1-3)Gal(b1-4)GlcNAc(b1-3)Gal(b1-4)GlcNAc
How it was run: as §1

[25] = target: GlcNAc(b1-4)GlcNAc
How it was run: as §1

[26] = target: GlcNAc(b1-4)GlcNAc(b1-4)GlcNAc
How it was run: as §1

[27] = target: GlcNAc(b1-6)Gal(b1-4)GlcNAc
How it was run: as §1

[28] = target: Man(a1-2)Man(a1-2)Man(a1-6)[Man(a1-3)]Man
How it was run: as §1

[29] = target: Neu5Ac(a2-3)Gal(b1-3)GalNAc
How it was run: as §1

[30] = target: Neu5Ac(a2-3)Gal(b1-3)GalNAc(b1-4)[Neu5Ac(a2-3)]Gal(b1-4)Glc
How it was run: as §1

[31] = target: Neu5Ac(a2-3)Gal(b1-3)GalNAc6S
How it was run: as §1

[32] = target: Neu5Ac(a2-3)Gal(b1-3)GlcNAc
How it was run: as §1

[33] = target: Neu5Ac(a2-3)Gal(b1-3)[Fuc(a1-4)]GlcNAc(b1-3)Gal(b1-3)[Fuc(a1-4)]GlcNAc
How it was run: as §1

[34] = target: Neu5Ac(a2-3)Gal(b1-4)GlcNAc(b1-2)Man(a1-3)[Neu5Ac(a2-6)Gal(b1-4)GlcNAc(b1-2)Man(a1-6)]Man(b1-4)GlcNAc(b1-4)GlcNAc
How it was run: as §1

[35] = target: Neu5Ac(a2-6)Gal(b1-4)Glc
How it was run: as §1

[36] = target: Neu5Ac(a2-6)Gal(b1-4)GlcNAc(b1-2)Man(a1-3)[GlcNAc(b1-2)Man(b1-4)GlcNAc(b1-2)Man(a1-6)]Man(b1-4)GlcNAc(b1-4)GlcNAc
How it was run: as §1

[37] = target: Neu5Ac(a2-6)Gal(b1-4)GlcNAc(b1-2)Man(a1-3)[Man(a1-6)]Man(b1-4)GlcNAc(b1-4)GlcNAc
How it was run: as §1

[38] = target: Neu5Ac(a2-6)Gal(b1-4)GlcNAc(b1-3)Gal(b1-4)GlcNAc
How it was run: as §1

[39] = target: Neu5Ac(a2-8)Neu5Ac(a2-3)[GalNAc(b1-4)]Gal(b1-4)Glc
How it was run: as §1

[40] = target: Neu5Gc(a2-3)Gal(b1-4)Glc
How it was run: as §1

B1: Beta-Defensin 3 (Homo sapiens), P81534 (peptide)
chain: GIINTLQKYYCRVRGGRCAVLSCLPKEEQIGKCSTRGRKCCRRKK
glycan array binding signal (z-score) [1]: -0.692 | glycan array binding signal (z-score) [2]: 5.67 | glycan array binding signal (z-score) [3]: -0.449 | glycan array binding signal (z-score) [4]: 3.57 | glycan array binding signal (z-score) [5]: 8.21 | glycan array binding signal (z-score) [6]: -0.467 | glycan array binding signal (z-score) [7]: -0.369 | glycan array binding signal (z-score) [8]: -0.233 | glycan array binding signal (z-score) [9]: 0.134 | glycan array binding signal (z-score) [10]: -0.315 | glycan array binding signal (z-score) [11]: -0.62 | glycan array binding signal (z-score) [12]: -0.348 | glycan array binding signal (z-score) [13]: -0.493 | glycan array binding signal (z-score) [14]: -0.395 | glycan array binding signal (z-score) [15]: -0.485 | glycan array binding signal (z-score) [16]: 0.98 | glycan array binding signal (z-score) [17]: 4.37 | glycan array binding signal (z-score) [18]: 0.062 | glycan array binding signal (z-score) [19]: 4.31 | glycan array binding signal (z-score) [20]: 3.11 | glycan array binding signal (z-score) [21]: 0.053 | glycan array binding signal (z-score) [22]: -0.18 | glycan array binding signal (z-score) [23]: 1.72 | glycan array binding signal (z-score) [24]: -0.356 | glycan array binding signal (z-score) [25]: -0.569 | glycan array binding signal (z-score) [26]: -0.463 | glycan array binding signal (z-score) [27]: -0.369 | glycan array binding signal (z-score) [28]: -0.442 | glycan array binding signal (z-score) [29]: -0.221 | glycan array binding signal (z-score) [30]: -0.555 | glycan array binding signal (z-score) [31]: 1.18 | glycan array binding signal (z-score) [32]: -0.304 | glycan array binding signal (z-score) [33]: -0.364 | glycan array binding signal (z-score) [34]: -0.484 | glycan array binding signal (z-score) [35]: -0.294 | glycan array binding signal (z-score) [36]: -0.583 | glycan array binding signal (z-score) [37]: -0.313 | glycan array binding signal (z-score) [38]: -0.64 | glycan array binding signal (z-score) [39]: -0.591 | glycan array binding signal (z-score) [40]: -0.025
